Structures are written as SMILES. Inconclusive results are not listed. A call without a number means that no potency is given here. Values without a mark were called inactive. The source made the active and inactive calls. Calls follow the shape of the full dose curve.
Potency is read from the fitted curve at half-maximal effect.

The nature of the assay: p53 small molecule agonists, cell-based qHTS assay with human liver microsomes: qHTS cell viability counter screen (AID 1963579). Also: nearly all actives have a fitted effect of over 45% in size. Conditions: p53RE-bla HCT-116 viability, ATP luminescence, 16 h, HLM; series mostly up to 66 µM. From the text:
National Center for Advancing Translational Sciences [NCATS]
Division of Preclinical Innovation [DPI]
U.S. Environmental Protection Agency [EPA]
National Institutes of Environmental Health Sciences [NIEHS]
National Toxicology Program [NTP]
U.S. Food and Drug Administration [FDA]
p53, a tumor suppressor protein, is activated following cellular insult, including DNA damage and other cellular stresses. The activation of p53 regulates cell fate by inducing DNA repair, cell cycle arrest, apoptosis, or cellular senescence. The activation of p53, therefore, is a good indicator of DNA damage and other cellular stresses. […] The activation of the reporter gene under culture conditions can be detected by fluorescence intensity. This cell line was used to screen the Tox21 10K compound library in the condition of presence of human liver microsomes and to identify agonists that activate the p53 signaling pathway after in vitro metabolic activation (Ooka et al., Archive of Toxicology 96:1975-1987, 2022).
Tox21 Assay Protocol Summary:
The p53RE-bla cells were dispensed at 4,000cells/3ul/well in 1536-well black-clear bottom plates. After the assay plates were incubated at 37 C, 5% CO2 incubator for 5 hours, 23 nL of compounds dissolved in DMSO, positive controls or DMSO only was transferred to the assay plate. Following compound addition, 3 uL of human liver microsomes (XenoTech, Kansas City, KS) at final concentration of 0.5 mg/mL and 1uL of B-Nicotinamide adenine dinucleotide 2'-phosphate (NADPH) at final concentration of 0.5 mg/mL were transferred to the assay plate. The plates were incubated at 37 C for 16 hours. 1 uL of LiveBLAzer detection mixture was added to each well and the plates were incubated at room temperature in the dark for 2 h. Fluorescence intensity at 460 and 530 nm emission and 405 nm excitation were measured by an Envision plate reader. For cell viability readout that measures cytotoxicity, 4 ul/well of CellTiter-Glo reagent was added into the assay plates using a Flying Reagent Dispenser. After 30 min incubation at room temperature, the luminescence intensity in the plates was measured using a ViewLux plate reader.
In general terms: In qHTS, concentration-response curves come from the screen itself.
For `COC(=O)c1cc(Cl)ccc1[N+](=O)[O-]`, the Potency result was “inactive”.

Consider `CC(=O)OCC(=O)[C@@]1(O)[C@H](C)C[C@H]2[C@@H]3CCC4=CC(=O)C=C[C@]4(C)[C@@]3(F)[C@@H](O)C[C@@]21C`, for which the Potency entry was “inactive”. Still for that read-out and setting: under `C=C(C)C1CCC(C)(O)CC1` (stereo not given) stands “inactive”. For `CCCOc1ccc2c(c1)CC[C@@H]1[C@@H]2CC[C@]2(C)C(OC)CC[C@@H]12` (stereo not given in full), the Potency result was “inactive”. Take `CCC(C)[O-].CCC(C)[O-].CCOC(=O)/C=C(/C)[O-].[Al+3]`: the Potency result was “inactive”. Turning to `Cc1nc2ccccc2c(=O)o1`, the Potency entry was “inactive”. As to `N/C(=N\N=C\c1ccc(Cl)cc1)N/N=C/c1ccc(Cl)cc1`, the Potency result is “inactive”. As for `OC12N=C(c3ccccc3)SC1Cc1cc(Cl)ccc12` (stereo not given), the Potency result was “inactive”.

In the case of `CO/N=C1\CN(c2nc3c(cc2F)c(=O)c(C(=O)O)cn3C2CC2)CC1CN` (stereo not given), the Potency result was “inactive”. For `CCn1c(=O)c2c(nc(/C=C/c3ccc(OC)c(OC)c3)n2C)n(CC)c1=O`, the Potency result was “inactive”.

As for `CCCCCCCCCCCCCCCCC(C(=O)O)C(O)(CC(=O)O)C(=O)O` (stereo not given), the Potency result was “inactive”. Same read-out and setting: in the case of `CCCCOCCOC(=O)COc1nc(Cl)c(Cl)cc1Cl` it was “inactive”; in that of `O=[N+]([O-])C1(Br)COCOC1`, “inactive”; in that of `c1csc(SSc2cccs2)c1`, “inactive”. With `CC(=O)OCC(=O)[C@@]1(O)CC[C@H]2[C@@H]3CCC4=CC(=O)CC[C@]4(C)[C@H]3C(=O)C[C@@]21C`, the Potency result is “inactive”. Still for that read-out and setting: in the case of `CCCCCCCC/C=C\CCCCCCCC(=O)N(C)CC(=O)O` it was “inactive”; in that of `O=C1C=CC(=O)N1c1ccc(Cc2ccc(N3C(=O)C=CC3=O)cc2)cc1`, 16.2 µM (active). As to `O=[N+]([O-])c1cccc(C(F)(F)F)c1`, the Potency entry is “inactive”. In the case of `C=Cc1ccc(C=C)cc1`, the Potency result is “inactive”.

`O=C=NCC1CCCC(CN=C=O)C1` (stereo not given): the Potency result is “inactive”.

As for `CN(C)CCCN(C)C`, the activity change, negative = cytotoxicity was -2.9% [at 5.99 µM]. Turning to `c1ccc2sc(SN3CCOCC3)nc2c1`, the Potency entry is “inactive”. Turning to `CCCCCCCC/C=C\CCCCCCCC(=O)N(CCO)CCO`, the Potency entry was “inactive”.

For the molecule `CC(C)N1C(=O)c2ccccc2C1=O`, the Potency result is “inactive”. Take `CC(C)c1ccccc1N`: the Potency result was “inactive”.

Regarding `Cc1cccc(O)c1N`, the Potency result is “inactive”.

As for `Cc1ccc(C(C)(C)C)c(O)c1`, the Potency entry was “inactive”. Still for that read-out and setting: under `Nc1cccc(O)c1` stands “inactive”; under `CS(=O)(=O)Nc1ccc([N+](=O)[O-])cc1Oc1ccccc1`, “inactive”. With `CC(C)(CO)C(O)C(=O)NCCCO` (stereo not given), the Potency entry was “inactive”. Consider `CCc1ncc(C)[nH]1`, for which the Potency result was “inactive”. With `CCN1CCN(C(=O)N[C@@H](C(=O)N[C@@H]2C(=O)N3C(C(=O)O)=C(CSc4nnnn4C)CS[C@H]23)c2ccc(O)cc2)C(=O)C1=O`, the Potency entry is “inactive”. Same read-out and setting: under `CC[C@H](C)C(=O)O[C@H]1C[C@H](O)C=C2C=C[C@H](C)[C@H](CC[C@@H](O)C[C@@H](O)CC(=O)O)[C@H]21` stands “inactive”; under `CCCCCCCC/C=C\CCCCCCCC(=O)OC(CO)CO`, “inactive”. As for `CCCCCCCCCCCC(=O)OCC(O)CO` (stereo not given), the Potency result is “inactive”. With `O=C(/C=C/c1ccc(O)c(O)c1)O[C@@H](C(=O)O)[C@@H](OC(=O)/C=C/c1ccc(O)c(O)c1)C(=O)O`, the Potency result is “inactive”.

Turning to `CCC(C)(C)c1cc(O)c(C(C)(C)CC)cc1O`, the Potency entry is “inactive”.

As for `COC(=O)[C@]1(C)CCC[C@@]2(C)[C@H]1CC=C1C=C(C(C)C)CC[C@@H]12`, the Potency entry is “inactive”. For the molecule `N[C@@H](C(=O)N[C@@H]1C(=O)N2C(C(=O)O)=C(Cl)CS[C@H]12)c1ccccc1`, the activity change, negative = cytotoxicity is 3.89% [at 5.99 µM]. Regarding `O=C(Cl)c1ccc([N+](=O)[O-])cc1`, the Potency result is “inactive”.

These data come from PubChem BioAssay (Tox21).
